# Experimental data as given in PubChem BioAssay.
# Values joined by “and” are separate entries in the source; they are usually repeats but may differ in a detail not shown here. Identical values can stand only once. Active and inactive are the calls of the source.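 How the source made its calls, unless noted: active means compounds whose cell count with miR-34 switched on is under 0.7 times the count with it off; inactive means the rest.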
# Key:
# [1] = compounds altering viability of human ES cells (AID 493140; call rule not given here;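 further: cells exposed to compounds for four days before counting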); conditions: human embryonic stem cell survival screen; stronger effect = higher value
# [2] = P. berghei load reduction in hepatocytes – cell-based, HepG2, luciferase luminescence, HepG2 viability, primary screen (AID 624349; in the data active means parasite load remaining mostly below about 12%, no sharp cut-off; inactive means mostly above about 10%;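 further: 100% = mean of DMSO negative control wells on the same plate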); conditions: P. berghei liver stage in HepG2, luciferase luminescence, concentration not given here; parasite load remaining: stronger effect = lower value; viability: measured here: HepG2 viability without parasites
# [3] = Wnt pathway potentiators raising nuclear beta-catenin – imaging, WNT3A-conditioned medium, mouse C2C12, NPC library, primary screen (AID 1117326; in the data active means nuclear beta-catenin stimulation mostly above about 4.2%, no sharp cut-off; inactive means mostly below about 10%); conditions: stronger effect = higher value
# [4] = stimulators of insulin release from INS-1E, primary screen, cell-based, 5 mM glucose, NPC library (AID 1117329;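 active means compound raises insulin release from rat beta cells at 5 mM glucose, no numeric limit stated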); conditions: rat INS-1E insulin secretion, at 10 µM, stronger effect = higher value
# [5] = growth inhibition of GSK3B-pretreated HCT116 cells – cell-based, CellTiter-Glo, 0.2 to 20 µM (AID 1117336;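 active means compounds lowering colon cancer cell viability after pretreatment blocking the GSK3B kinase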); conditions: HCT116 viability after GSK3B inhibitor, at 20 µM, stronger effect = higher value
# [6] = inhibition of endothelial tube formation, primary screen, imaging, VEGF stimulated, CD31 staining, tube area, NPC library (AID 1117340;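 active means compound that reduces growth-factor-driven endothelial tube area in a mixed cell culture, no cutoff stated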); conditions: VEGF-stimulated ADSC/ECFC co-culture, at 10 µM, stronger effect = higher value
# [7] = GLP1 release stimulators, primary, NCI-H716, NPC library (AID 1117341;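 active means compound raises GLP1 secretion from the human gut endocrine cells, with no numeric limit stated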); conditions: NCI-H716 cells, at 10 µM, stronger effect = higher value
# [8] = HCT116 colon cancer cell growth inhibition, primary screen, CellTiter-Glo luminescence, NPC library (AID 1117342;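 active means compounds that lower survival of HCT116 colon cancer cells in the luminescence readout, no numeric limit stated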); conditions: at 20 µM (top of the series)
# [9] = reduced SW480 viability measured with CellTiter-Glo, NPC library, primary (AID 1117343;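 active means compounds that lower viability of the colon cancer cells in the luminescence readout, with no numeric limit stated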); conditions: CellTiter-Glo luminescence; at 20 µM (top of the series) unless noted
# [10] = NPC library primary testing for decreased DLD-1 cell viability via CellTiter-Glo (AID 1117346;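 active means compounds that lower survival of DLD-1 colon cancer cells in the luminescence readout, no cutoff given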); conditions: DLD-1 viability, CellTiter-Glo luminescence; at 20 µM (top of the series)
# [11] = EMT-state selective cytotoxicity in co-culture – imaging, PC-3E GFP, TEM4-18 mCherry, primary screen (AID 1345086;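 active means compounds killing one labelled cell type while sparing the other, by normalised counts and ratio limits, not self-fluorescent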;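 on all read-outs here: cells exposed to compound for 72 h before imaging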;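 on red/green cell ratio (normalised): normalised mesenchymal count divided by normalised epithelial count so high means epithelial killing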); conditions: PC-3E GFP / TEM4-18 mCherry co-culture, imaging cell counts, at 1 µM; for red/green cell ratio (normalised): actives lie on both sides, counts scaled to control wells, 1 = unselective
# [12] = viability loss with induced miR-34 in A549 – imaging, A549 dox-inducible miR-34, nuclei and caspase counts, primary screen (AID 1347080); conditions: A549 miR-34 inducible, Hoechst nuclei count, 48 h
# [13] = MELAS cybrid and Rieske KO viability enhancers – cell-based, MELAS cybrids, Rieske KO mouse fibroblasts, CellTiter-Glo, primary screen (AID 1508586;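 active means mean z-score across replicates of 1.96 or higher in either the MELAS or the Rieske mutant cell line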;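 further: z relative to plate mean and SD of compound and empty wells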); conditions: low glucose
# [14] = target: NAD(+) hydrolase SARM1 (Homo sapiens) (UniProt Q6SZW1); test: blocking NAD cleavage by SARM1 SAM-TIR – cell lysate, NAD-Glo luminescence (AID 1508614;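 active means compound whose remaining NAD level is above about 45 nM, limit read from the data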); conditions: SAM-TIR HEK293T lysate NADase, at 1 µM, stronger effect = higher value
# Sequence of NAD(+) hydrolase SARM1 (Homo sapiens) (Q6SZW1 whole entry, looked up): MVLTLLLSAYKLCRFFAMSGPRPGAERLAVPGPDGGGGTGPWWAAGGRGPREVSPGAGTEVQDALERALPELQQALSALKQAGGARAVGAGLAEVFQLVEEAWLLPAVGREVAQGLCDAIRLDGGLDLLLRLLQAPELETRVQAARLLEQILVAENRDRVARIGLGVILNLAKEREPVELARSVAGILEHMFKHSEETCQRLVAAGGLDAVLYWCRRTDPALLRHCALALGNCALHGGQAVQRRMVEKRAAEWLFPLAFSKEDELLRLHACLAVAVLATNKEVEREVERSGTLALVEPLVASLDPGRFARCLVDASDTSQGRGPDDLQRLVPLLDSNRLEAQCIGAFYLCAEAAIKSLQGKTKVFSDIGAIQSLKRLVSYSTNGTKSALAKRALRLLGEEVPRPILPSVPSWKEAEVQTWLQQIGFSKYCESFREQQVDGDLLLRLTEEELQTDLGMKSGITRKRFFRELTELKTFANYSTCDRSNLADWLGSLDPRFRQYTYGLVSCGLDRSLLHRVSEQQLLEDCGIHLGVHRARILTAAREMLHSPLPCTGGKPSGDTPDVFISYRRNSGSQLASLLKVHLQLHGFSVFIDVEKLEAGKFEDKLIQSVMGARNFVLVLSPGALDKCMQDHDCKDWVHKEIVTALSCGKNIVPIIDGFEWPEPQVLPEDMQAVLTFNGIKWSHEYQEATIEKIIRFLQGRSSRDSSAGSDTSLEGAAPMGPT
# [15] = growth inhibition, single agent or in combination, cell-based, chromothripsis tumors, cisplatin or BGB combos (AID 1671449; in the data active means inhibition above about 80%;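 further: cells exposed for 96 hours; 0% = vehicle DMSO and 100% = killing by high DMSO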); conditions: LFS_MB_P medulloblastoma cells
# [16] = growth inhibition, single agent and combos, cell-based, chromothripsis tumors, cisplatin or BGB combos (AID 1671450; in the data active means inhibition above about 80%;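 further: cells exposed to compound for four days; 0% = vehicle DMSO and 100% = cell killing by high DMSO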); conditions: HDN33 neuroblastoma cells, stronger effect = higher value
# [17] = growth inhibition, single agents and combos, ICB984, cell-based, cisplatin or BGB combos, synergistic combos for chromothripsis tumors (AID 1671451; call rule not given here;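 further: cells exposed for 96 hours before readout; 0% = vehicle DMSO and 100% = killing by high DMSO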); conditions: ICB984 medulloblastoma cells, drug combinations, stronger effect = higher value
# [18] = growth inhibition, single agents and combos, HTB85, cell-based, BGB or cisplatin IC20 combos, synergistic combos for chromothripsis tumors (AID 1671453; in the data active means inhibition above about 80%;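 further: cells exposed for 96 hours before readout; 0% = vehicle DMSO and 100% = high DMSO killing control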); conditions: HTB85 osteosarcoma cells, drug combinations, stronger effect = higher value
# [19] = growth inhibition, MDA-MB-436, cell-based, BGB or cisplatin combos, synergistic combos for chromothripsis tumors (AID 1671458; call rule not given here;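 further: cells exposed for 96 hours; 0% = vehicle DMSO and 100% = killing by high DMSO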); conditions: MDA-MB-436 breast carcinoma growth inhibition, drug combinations, stronger effect = higher value
# [20] = measured here: epithelial PC-3E GFP cell survival
# [21] = measured here: mesenchymal TEM4-18 mCherry cell survival
compound,measurement,setting,value
OC(CCN1CCCCC1)(c1ccccc1)C1CC2C=CC1C2 (configuration not stated),survival,[1],9.67 (inactive)
same,parasite load remaining,[2],61.4% (inactive) and 36.1% (inactive)
same,viability,[2],78.3% and 106%
same,nuclear beta-catenin stimulation,[3]; at 10 µM,0.3% (inactive)
same,nuclear beta-catenin stimulation,"[3]; stimulation, at 2 µM",-0.7%
same,insulin secretion stimulation,[4],4.5% (inactive)
same,viability decrease,[5],-65.7% (inactive)
same,tube area decrease,[6],1.4% (inactive)
same,GLP1 secretion stimulation,[7],-4% (inactive)
same,inhibition of viability,[8],36.4% (inactive)
same,viability decrease (inhibition),[9],39.6% (inactive)
same,viability decrease (inhibition),[10],2.7% (inactive)
same,red/green cell ratio (normalised),[11],0.98 (inactive)
same,normalised cell number,[11]; [20],0.85
same,normalised cell number,[11]; [21],0.83
same,fold change,"[12]; stronger effect = lower value, cell number ratio, induced over uninduced",1.01 (inactive) and 0.963 (inactive) and 0.83 (inactive)
same,fold change,[12]; measured here: relative caspase fold change +Dox/-Dox,1.73 and 0.774 and 4.12
same,cell count,"[12]; measured here: total cells with miR-34 induction, stronger effect = lower value",10100 and 7400 and 10600
same,cell count,[12]; measured here: total cells without miR-34 induction,9960 and 7680 and 12700
same,z-score,"[13]; MELAS cybrid survival, CellTiter-Glo 48 h, stronger effect = higher value",-0.399 (inactive)
same,z-score,"[13]; Rieske KO mouse fibroblast survival, CellTiter-Glo 72 h",0.122
same,remaining NAD,[14],10 nM (inactive)
C[C@H]1[C@H](NC(=O)/C(=N/OC(C)(C)C(=O)O)c2csc(N)n2)C(=O)N1S(=O)(=O)O (stereo in doubt),nuclear beta-catenin stimulation,[3]; at 10 µM,5% (inactive)
same,nuclear beta-catenin stimulation,"[3]; stimulation, at 2 µM",-0.4%
same,insulin secretion stimulation,[4],0.1% (inactive)
same,viability decrease,[5],-16.4% (inactive)
same,tube area decrease,[6],11.9% (inactive)
same,GLP1 secretion stimulation,[7],-1.9% (inactive)
same,inhibition of viability,[8],0.97% (inactive)
same,viability decrease (inhibition),[9],25.1% (inactive)
same,viability decrease (inhibition),[10],-11.3% (inactive)
same,red/green cell ratio (normalised),[11],1.32 (inactive)
same,normalised cell number,[11]; [20],0.82
same,normalised cell number,[11]; [21],1.08
CN1CCN(c2c(F)cc3c(=O)c(C(=O)O)cn4c3c2OCN4C)CC1,nuclear beta-catenin stimulation,[3]; at 10 µM,-0.6% (inactive)
same,nuclear beta-catenin stimulation,"[3]; stimulation, at 2 µM",-2.1%
same,insulin secretion stimulation,[4],-0.9% (inactive)
same,viability decrease,[5],7.3% (inactive)
same,tube area decrease,[6],-6.4% (inactive)
same,GLP1 secretion stimulation,[7],-0.1% (inactive)
same,inhibition of viability,[8],1.5% (inactive)
same,viability decrease (inhibition),[9],-15.8% (inactive)
same,viability decrease (inhibition),[10],-5% (inactive)
same,red/green cell ratio (normalised),[11],0.85 (inactive)
same,normalised cell number,[11]; [20],1.17
same,normalised cell number,[11]; [21],1
same,inhibition,"[15]; at 0.5 µM, stronger effect = higher value",-17.7% (inactive)
same,inhibition,"[15]; measured here: combination with BGB IC20, at 0.005 µM",-16.9%
same,inhibition,"[15]; measured here: combination with BGB IC40, at 0.005 µM",-17.4%
same,inhibition,"[15]; measured here: combination with BGB IC40, at 0.05 µM",-36.9%
same,inhibition,"[15]; measured here: combination with cisplatin, at 0.5 µM, stronger effect = higher value",-51.4%
same,inhibition,"[15]; measured here: combination with cisplatin, at 5 µM, stronger effect = higher value",-32.3%
same,inhibition,"[16]; BGB combo, at 5 µM",5.71%
same,inhibition,[16]; at 0.5 µM,-7.25% (inactive)
same,inhibition,"[16]; cisplatin combo, at 5 µM",-1.82%
same,inhibition,"[16]; measured here: with BGB IC20 combination, at 0.5 µM",5.2%
same,inhibition,"[16]; measured here: with cisplatin IC20 combination, at 0.5 µM",-12.1%
same,inhibition,"[16]; single agent, at 5 µM",-9.4%
same,inhibition,"[17]; BGB IC20 combo, at 0.005 µM",9.65%
same,inhibition,"[17]; BGB IC40 combo, at 0.005 µM",-1.21%
same,inhibition,"[17]; BGB IC40 combo, at 0.05 µM",1.28%
same,inhibition,[17]; at 0.5 µM,-28.8% (inactive)
same,inhibition,"[17]; cisplatin combo, at 0.05 µM",-1.48%
same,inhibition,"[17]; cisplatin combo, at 0.5 µM",-25.3%
same,inhibition,"[17]; cisplatin combo, at 5 µM",-7.68%
same,inhibition,"[17]; measured here: 5 uM single agent, at 5 µM",-17.3%
same,inhibition,[18]; at 0.5 µM,-12.7% (inactive)
same,inhibition,"[18]; measured here: with BGB IC20, at 0.5 µM",-22.2%
same,inhibition,"[18]; measured here: with BGB IC20, at 5 µM",-21.7%
same,inhibition,"[18]; measured here: with cisplatin IC20, at 0.5 µM",-26.4%
same,inhibition,"[18]; measured here: with cisplatin IC20, at 5 µM",-29.4%
same,inhibition,"[18]; single agent, at 5 µM",-8.81%
same,inhibition,[19]; at 0.5 µM,-16.5% (inactive)
same,inhibition,"[19]; measured here: BGB combination, at 0.5 µM",-13.3%
same,inhibition,"[19]; measured here: BGB combination, at 5 µM",-9.95%
same,inhibition,"[19]; measured here: cisplatin combination, at 0.5 µM",-29.6%
same,inhibition,"[19]; measured here: cisplatin combination, at 5 µM",-33.2%
